An excerpt weighted towards active compounds, which were near 3.4% of everything screened.
FBW7 act: activators of human E3 ligase FBW7 | Q969H0 | AlphaScreen FBW7–phospho-cyclin E peptide binding, activator screen | normalized activity (activation), % at 26.1 µM | actives 0.13% (n = 650,000) | AID 1259310; in the data active = normalized activity above about 1.9%;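 also: purified mutant Fbw7 with reduced substrate affinity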
GPR151 ag: activates the human receptor GPR151; PathHunter beta-arrestin GPR151 cells, luminescence; activation, % at 11.2 µM; actives 1% (n = 650,000); AID 1508602; in the data active = activation above about 4.9%;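 also: 0% = median of compound wells and 100% = cells with positive control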
Target sequence (Q8TDV0 whole entry, looked up): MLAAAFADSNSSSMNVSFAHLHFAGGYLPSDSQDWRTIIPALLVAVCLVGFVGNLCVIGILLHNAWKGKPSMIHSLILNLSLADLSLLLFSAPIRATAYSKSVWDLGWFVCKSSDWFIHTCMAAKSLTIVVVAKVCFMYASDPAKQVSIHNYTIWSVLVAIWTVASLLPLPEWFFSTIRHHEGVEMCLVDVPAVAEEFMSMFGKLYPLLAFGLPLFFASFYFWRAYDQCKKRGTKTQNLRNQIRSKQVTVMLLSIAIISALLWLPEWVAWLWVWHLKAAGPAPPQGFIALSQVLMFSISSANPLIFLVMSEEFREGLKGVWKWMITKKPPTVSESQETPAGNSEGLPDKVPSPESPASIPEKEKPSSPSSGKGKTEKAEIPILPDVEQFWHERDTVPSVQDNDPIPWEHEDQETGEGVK
TEAD-YAP block: TEAD-YAP interaction inhibition. actives 1.4% (n = 640,000). inhibition, % at 9.12 µM. HEK-TIYL cells, TEAD-Gal4/YAP UAS-luciferase luminescence; in the data active = inhibition above about 32%;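 also: 0% = median of test compound wells and 100% = reference inhibitor wells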
MITF primary: inhibitors of human MITF; AID 1259374; inhibition, % at 2.6 µM; AlphaScreen MITF homodimerization, bead proximity signal; actives 0.91% (n = 650,000); O75030; in the data active = inhibition above about 50%;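 also: 0% = vehicle wells with protein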
GPR151 conf act: human GPR151 activation, confirmation screen; shares compounds with GPR151 ag; GPR151 PathHunter beta-arrestin cells, luminescence, 90 min; % of EA-reagent control over plate median; activation, % at 11.2 µM; 6,700 tested, under 10 active;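 active = mean percent activation across replicates above the confirmation screen cutoff of 4.91%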
GPR119 ag: activates human GPR119 in a GPR151 counter-screen; activation, % at 11.2 µM; shares compounds with GPR151 ag; GPR119 PathHunter beta-arrestin cells, luminescence, 90 min; 0 = compound-well median, 100 = enzyme-acceptor control; actives 0.3% (n = 6,700);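 active = mean percent activation in the counterscreen above 29.09%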;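 also: counterscreen on off-target GPR119 to flag nonselective hits from the GPR151 activator screen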
* hit, by the source's call; . = no result shown; ! = not confirmed by another sample.

SMILES | FBW7 act | GPR151 ag | TEAD-YAP block | MITF primary | GPR151 conf act | GPR119 ag
Cc1cc(=O)oc2c(C)c(OCC(=O)N(C)C)ccc12 | 0.8 | 18.4* | -7.3 | 3.1 | 0.1 | -3.0
COc1ccc(NC(=O)C2C3CCC(C3=C(C)C)C2C(=O)O)cc1 (stereo unspecified) | -0.1 | 5.5* | -5.0 | -5.5 | 1.8 | 20.6
Cc1cc(S(=O)(=O)N2CCCCCC2)ccc1-n1cnnn1 | -0.1 | -0.3 | -3.8 | 9.1 | . | .
CCCOc1ccc(/C=C2/C(=O)ON=C2C)cc1OC | 0.0 | 0.2 | -4.2 | 35.3 | . | .
CCc1ccc(-n2c(SCc3cc(=O)n4c(C)cccc4n3)nc3[nH]ncc3c2=O)cc1 | 0.0 | 5.8* | -6.7 | 0.7 | 0.6 | 10.9
COc1ccc(NS(=O)(=O)c2cc(Cl)ccc2Cl)cc1 | 0.1 | 3.0 | 30.3 | -12.2 | . | .
CCOc1ccc(NC(=O)COc2ccccc2Br)cc1 | 0.0 | 5.0* | -7.1 | -1.7 | 0.2 | 9.1
COc1ccc(-c2nnc3sc(NC(=O)C(C)C)nn23)cc1OC | -0.1 | 14.3* | 7.9 | -2.8 | 1.6 | -6.5
COc1ccc(CCn2ccc(-c3sc(NCc4ccco4)nc3C)n2)cc1 | 0.1 | 8.0* | 1.7 | -2.3 | -0.3 | 0.3
CCCCCCCCCCCCCCCCCCOC[C@H](COP(=O)(O)OCC[N+](C)(C)C)OC(C)=O | . | 5.2* | . | -13.5 | -0.1 | -7.4
Nc1nc(NCCc2ccc(O)cc2)cc(-c2ccc(C(=O)NC3CC3)cc2)n1 | 0.2 | 6.8* | 3.1 | 1.5 | -0.5 | -9.8
Cc1cc2c(c(=O)[nH]1)C(=O)O/C2=C/c1ccc(F)cc1 | -0.2 | -2.2 | -14.0 | -2.3 | . | .
COc1ccc2c(=O)cc(-c3ccccc3)oc2c1 | -0.1 | 0.5 | -36.3 | 2.4 | . | .
O=C(CSc1nc2ccccc2[nH]1)Nc1ccc(Cl)c(C(=O)O)c1 | -0.6 | 0.2 | -3.5 | -2.6 | . | .
CCCN(C(=O)c1cccc(N)c1)c1c(C)n(C)n(-c2ccccc2)c1=O | -0.1 | 5.5* | 7.1 | 15.8 | 0.5 | 10.9
CCOC(=O)c1ccc(-n2c(C)nc(=O)c(-c3ccccc3)c2C)cc1 | -0.1 | 7.8* | -2.6 | -2.9 | -0.5 | 11.6
O=C(O)CNC(=O)CC1S/C(=N/N=C/c2c(-c3ccccc3)[nH]c3ccccc23)NC1=O (stereo unspecified) | -0.1 | -1.3 | 6.2 | 12.3 | . | .
CN(Cc1ccccc1)C(=O)c1ccc2c(=O)n(CCc3ccccc3)c(SCc3cccc([N+](=O)[O-])c3)nc2c1 | -0.1 | 11.5* | 0.9 | -5.4 | -0.5 | -16.4
O=C(C1CCCCC1)N1CCOc2ccc(CN3CCN(Cc4ccccn4)CC3)cc2C1 | 0.2 | 5.0* | 2.2 | 25.3 | 0.4 | 11.0
COc1cc(C2C(C#N)=C(N)N(c3ccccc3)C3=C2C(=O)CC(C)(C)C3)ccc1O (stereo unspecified) | -0.1 | 1.3 | 7.8 | 8.9 | . | .
O=c1cc(CO)oc(C(Nc2cccc(F)c2)c2ccccn2)c1O (stereo unspecified) | -0.2 | 3.5 | 4.1 | 12.2 | . | .
Cc1ccc(N2CC(C(=O)N3CCCCCC3)CC2=O)cc1 (stereo unspecified) | 0.0 | 4.9* | -10.0 | -0.8 | 0.1 | -7.8
COCCNCCCCOc1cc(C)ccc1C(C)(C)C | 0.0 | -1.1 | -4.0 | 39.4 | . | .
Nc1ncc(Br)cc1S(=O)(=O)NC1CCCCCCC1 | -0.1 | 7.3* | -2.4 | 6.2 | -0.1 | -7.6
Clc1cc(NCCN2CCOCC2)ncn1 | 0.3 | 5.7*! | 5.7 | 12.0 | 0.6 | -4.1
Cn1c(=O)n(CC(=O)NCc2ccc(F)cc2)c2cccnc21 | 0.1 | 10.1* | -20.4 | 0.2 | 0.5 | 0.5
O=c1[nH]c(=S)[nH]c(O)c1C=NCCc1c[nH]c2ccccc12 | -0.1 | -0.5 | 8.9 | 8.3 | . | .
CC1CCN(S(=O)(=O)c2ccc(C(=O)Nc3nc(-c4ccncc4)cs3)cc2)CC1 | 0.0 | 4.9* | -10.1 | -9.2 | 0.4 | 10.4
c1cncc(CSc2ccc(-c3cccnc3)nn2)c1 | 0.3 | 7.0* | -18.6 | 4.3 | 1.3 | 5.7
Cc1ccc(OCCN2CCOCC2)c([N+](=O)[O-])c1 | -0.2 | 1.2 | 0.3 | 46.4 | . | .
